Laboratory results as given in the supplement of paper PMC7156485.
± gives the standard deviation of the averaged measurements.

Tests used:
Settings in all cases: concentration: 10 µM; 24 h
HCC1569 [1] = experiment: cell number relative to DMSO (% of DMSO); higher = more cells (less growth inhibition / toxicity)
In short: (§1)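 For HCC1569 and TDF cells, compounds at 10 µM were applied for 24 h at 37 °C in triplicate in 384-well plates. Cells were fixed in 3.7% formaldehyde, stained for H1.0 and with DAPI, and imaged at ×10 over six fields per well. The endpoint, H1.0 nuclear intensity or cell number, is shown as percent of the plate control using the median of replicates. Positional effects were smoothed for HCC1569 only.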

TDF [2] = experiment: as above
In short: as §1

TDF [3] = experiment: H1.0 immunofluorescence intensity relative to DMSO (% of DMSO); higher = stronger H1.0 induction, active = 120 or more
In short: as §1

HCC1569 [4] = experiment: H1.0 immunofluorescence intensity relative to DMSO (% of DMSO); higher = stronger H1.0 induction, active = 140 or more
In short: as §1
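For H1.0 immunofluorescence intensity relative to DMSO in this document: TDF is a line of transformed human dermal fibroblasts of mesenchymal origin.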
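For cell number relative to DMSO in this document: TDF denotes transformed human dermal fibroblasts of mesenchymal origin.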

SMILES | cell number (HCC1569 [1]) | cell number (TDF [2]) | H1.0 immunofluorescence intensity (TDF [3]) | H1.0 immunofluorescence intensity (HCC1569 [4])
C[N+](C)(C)CCCCCC[N+](C)(C)C.[Cl-].[Cl-] [Hexamethonium dichloride] | 98 | 99.9 | 95.6 (inactive) | 87.7 (inactive)
CSc1ccc2c(c1)N(CCC1CCCCN1C)c1ccccc1S2.Cl (configuration not stated) [Thioridazine hydrochloride] | 86.6 | 90.6 | 110 (inactive) | 155 (active)
CCOc1cc2ncc(C#N)c(Nc3ccc(F)c(Cl)c3)c2cc1NC(=O)/C=C/CN(C)C | 43.6 | 10 | 177 (active) | 84.6 (inactive)
O=S(=O)(NCc1ccccn1)c1ccc(Br)c2ccccc12 [4-bromo-N-(2-pyridinylmethyl)-1-naphthalenesulfonamide] | 99.1 | 99.2 | 96.2 (inactive) | 107 (inactive)
O=C1NC(=O)c2c1c(-c1ccccc1)cc1[nH]c3ccc(O)cc3c21 | 59.9 | 51.1 | 101 (inactive) | 91.4 (inactive)
CCCOc1ccc2nc(NC(=O)OC)[nH]c2c1 [Oxibendazole] | 62.8 | 9.31 | 157 (active) | 154 (active)
O=C(C=Cc1ccc(O)c(O)c1)OCCc1ccccc1 [Caffeic acid phenethyl ester] | 69.1 | 81 | 94.7 (inactive) | 108 (inactive)
CCCCCCCCCCCCCCCCCCc1ccc(C(=O)/C=C/C(=O)O)cc1 [(2E)-4-(4-octadecylphenyl)-4-oxo-2-butenoic acid] | 100 | 105 | 97.6 (inactive) | 107 (inactive)
CCCCCN(C)CCC(O)(P(=O)(O)O)P(=O)(O)O [Ibandronate] | 103 | 100 | 98.4 (inactive) | 97.2 (inactive)
NCCCCCC(=O)O [6-Aminohexanoic acid] | 101 | 116 | 106 (inactive) | 102 (inactive)
CCC1(O)CC2CN(CCc3c([nH]c4ccccc34)C(C(=O)OC)(c3cc4c(cc3OC)N(C)C3C(O)(C(N)=O)C(O)C5(CC)C=CCN6CCC43C65)C2)C1.O=S(=O)(O)O (configuration not stated) [Vindesine sulfate] | 55.4 | 8.86 | 155 (active) | 179 (active)
O=C(O)CCCCC=CCC(O)C=CC=CC=CC(O)CCCC(=O)O (configuration not stated) [20-Carboxy-leukotriene B4] | 102 | 103 | 91.1 (inactive) | 102 (inactive)
CCCCCCCCCC(=O)OCC(CO)OC(=O)CCCCCCCCC (configuration not stated) [1,2-Didecanoyl-glycerol (10:0)] | 102 | 98.8 | 98.3 (inactive) | 101 (inactive)
COc1cc(Br)c(S(=O)(=O)Nc2ccc(Cl)c(O[C@@H]3CCN(C)C3)c2)cc1OC | 83.2 | 82.9 | 94.8 (inactive) | 137 (inactive)
CCCCNc1cc(C(=O)O)cc(S(N)(=O)=O)c1Oc1ccccc1 [Bumetanide] | 102.7 ± 0.95 | 105 ± 2 | 96.4 (inactive) | 100 (inactive)
CC(C)NCC(O)c1ccc(NS(C)(=O)=O)cc1.Cl (racemic) | 108 | 100 | 92.6 (inactive) | 99.1 (inactive)
CN(C)NN=C1N=CN=C1C(N)=O [Dacarbazine] | 102 | 102 | 97.8 (inactive) | 101 (inactive)
CC1CC=CC=CC=CC=CC(OC2OC(C)C(O)C(N)C2O)CC2OC(O)(CC(O)CC3OC3C=CC(=O)O1)CC(O)C2C(=O)O (configuration not stated) [Pimaricin] | 106 | 94 | 94.9 (inactive) | 88.8 (inactive)
NC1(C(=O)O)CCc2cc(C(=O)O)ccc21 (configuration not stated) | 101 | 113 | 88.5 (inactive) | 84.5 (inactive)
CNC(=O)c1ccccc1Sc1ccc2c(C=Cc3ccccn3)n[nH]c2c1 [Axitinib] | 67.8 | 46.4 | 99.1 (inactive) | 134 (inactive)
NS(=O)(=O)c1ccc(N2CCN(CC[C@@H]3OCCc4ccccc43)CC2)cc1 | 101 | 102 | 99.4 (inactive) | 104 (inactive)
Cc1ccc(CN2C(=O)S/C(=C\c3ccc(Cl)cc3)C2=O)cc1 | 99.6 | 117 | 98.2 (inactive) | 97.2 (inactive)
CC(C)C(=O)Nc1ccc([N+](=O)[O-])c(C(F)(F)F)c1 [Flutamide] | 81.3 ± 22 | 66.1 ± 48 | 112 (inactive) | 135 (inactive)
